Most compounds without a hit are left out; they make up all but 1.9% or so of the library.
Measles CPE = compounds protecting cells from measles virus cytopathic effect, primary screen, measles RdRp inhibitor project, single point, MLSMR library, absorbance; protection (pct of control), % at 4 µM; 140,000 compounds, 1.5% hits; Measles virus-infected cells, CPE protection; in the data active = protection mostly above about 24%, no sharp cut-off; inactive = mostly below about 26%
sEH activator = soluble epoxide hydrolase activators, primary screen, biochemical, human sEH. purified human sEH enzymatic activity, activator screen. activation, % at 2 µM. 91,000 compounds, 0.04% hits; in the data active = activation above about 37%
Target sequence (P34913 whole entry, looked up): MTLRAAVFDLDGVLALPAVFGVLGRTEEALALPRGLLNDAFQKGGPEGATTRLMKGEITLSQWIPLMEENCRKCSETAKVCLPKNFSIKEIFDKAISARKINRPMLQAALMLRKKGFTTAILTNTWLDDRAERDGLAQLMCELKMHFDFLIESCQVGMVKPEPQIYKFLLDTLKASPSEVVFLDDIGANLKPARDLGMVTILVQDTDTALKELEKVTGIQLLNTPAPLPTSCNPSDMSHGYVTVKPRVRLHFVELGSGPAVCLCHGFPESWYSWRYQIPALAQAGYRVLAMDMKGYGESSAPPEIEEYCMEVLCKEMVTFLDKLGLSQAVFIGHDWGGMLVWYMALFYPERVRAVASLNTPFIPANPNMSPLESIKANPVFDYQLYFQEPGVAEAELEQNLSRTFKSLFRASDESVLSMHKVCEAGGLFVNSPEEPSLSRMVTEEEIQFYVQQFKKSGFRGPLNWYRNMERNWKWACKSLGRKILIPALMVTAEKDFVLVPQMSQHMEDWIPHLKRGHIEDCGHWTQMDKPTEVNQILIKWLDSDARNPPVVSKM
sEH inh = soluble epoxide hydrolase inhibitors, primary screen, biochemical, human sEH; Bifunctional epoxide hydrolase 2 (Homo sapiens), P34913; recombinant human sEH enzymatic activity assay; inhibition, % at 2 µM; 91,000 compounds, 0.34% hits; in the data active = inhibition above about 80%
sdo1 growth = growth rescue of sdo1-depleted yeast, primary screen, S. cerevisiae, bone marrow failure model. z-score at 10 µM. 140,000 compounds, 0.21% hits. S. cerevisiae sdo1-depleted JHY4D growth rescue, OD600 30 h; active compounds read high; pdr5 snq2 efflux-pump mutant strain;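 active = z-score above 3 at both the 24 hr and the 30 hr optical density reads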;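 also: z-score against mean and SD of all compound wells on the same plate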
Starred values were filed as active, the others as inactive; . = not tested or not shown.

SMILES	Measles CPE	sEH activator	sEH inh	sdo1 growth
O=C(CCC(=O)OCC(=O)c1ccc(Cl)cc1)NC1CCCCC1	64*	-4	6	-0.12
O=C1C2CCCN2C(c2ccc(F)cc2)N1c1nccs1 (configuration not stated)	33*	.	.	0.49
CC(=O)N1C(Nc2ccc(Cl)cc2)CCN1c1ccccc1 (configuration not stated)	4	3	-5	0.31
O=C(NCCN1CCOCC1)c1cc(Cl)ccc1[N+](=O)[O-]	32*	.	.	0.48
CC(=O)Nc1ccccc1C(=O)C(=O)Nc1ccc(C)c(F)c1	16	.	.	-0.17
C#CCOc1c(Cl)cc(/C=N/O)cc1OC	8	.	.	1.4
Cc1ccc(S(=O)(=O)NCc2ccco2)cc1C	43*	.	.	0.45
CC(C)=CCCC(C)NC(=O)NC1CCCCC1 (configuration not stated)	27*	-90	91*	0.59
COc1ccccc1NC(=O)NC(=O)N(C(C)C)S(C)(=O)=O	1	-2	2	0.14
COc1ccccc1N/C(=N/S(=O)(=O)c1ccc(C)cc1)c1ccccc1	15	.	.	-0.96
O=C(CSc1nnc(SCc2ccc(Cl)cc2)s1)N1CCN(C(=O)c2ccco2)CC1	16	2	1	-0.98
CNC(=O)NC(=O)CSc1nc2cc(C(=O)OC)ccc2c(=O)n1-c1ccccc1	11	-7	7	0.2
Cc1cccc(N=C2Sc3nc4c(C)c(C)ccc4cc3CN2CCN2CCOCC2)c1	31*	4	-3	-1.8
O=C(Nc1ccc(OC(F)F)cc1)Nc1cccc(C(F)(F)F)c1	8	-86	86*	-3
O=C(N/N=C\c1cccc(Cl)c1)c1ccc(Cn2cc(Br)c([N+](=O)[O-])n2)o1	1	.	.	-0.54
O=C(CCC(=O)Nc1nnc(C2CCCCC2)s1)NCC1CCCO1 (configuration not stated)	65*	6	-5	-0.86
COc1cccc(C2CC(c3ccc(C)cc3)Nc3nc(N)nn32)c1 (configuration not stated)	40*	.	.	1.9
COc1cccc(Nc2cc(N3CCOCC3)c3nonc3c2[N+](=O)[O-])c1	4	1	-3	-1.5
C=CC(C)N1C(=O)S/C(=C\c2ccc(N3CCOCC3)cc2C)C1=O (configuration not stated)	20	.	.	0.12
Nc1c(C(=O)NCc2ccc3c(c2)OCO3)nnn1-c1ccc(OC(F)(F)F)cc1	54*	-12	10	-0.09
Cc1cccc(CSc2nnnn2-c2ccccc2)c1	69*	-2	-1	-0.14
Cc1ccccc1NC(=O)/C=C/c1cccc(C(F)(F)F)c1	24	-10	12	-0.64
Cc1ccc(NC(=S)NNC(=O)c2nn(C)c(C)c2Cl)cc1	102*	12	-8	1.6
NC(=O)c1cnn(Cc2ccc(Cl)cc2)c1N	20	12	-10	0.72
CCCCNC(=O)c1ccc2c(c1)N(CC)C(=O)CS2	1	.	.	-0.05
SMILES	Measles CPE	sEH activator	sEH inh	sdo1 growth
CCC(=O)NC(=S)Nc1ccc(NC(=O)c2ccco2)c(OC)c1	12	.	.	0.48
COC(=O)c1cc2ccc(OC)c(OC)c2c(=O)s1	24*	5	-3	1.8
CN(c1cccc(NC(=O)COc2ccccc2)c1)S(C)(=O)=O	6	14	-10	-0.28
O=[N+]([O-])c1cc(S(=O)(=O)Nc2ccccc2)ccc1NCc1ccccc1	37*	.	.	-1.9
Cc1cc(C(=O)N/N=C/c2cn[nH]c2-c2ccccc2)cs1	12	.	.	1.6
CC1(C)Oc2ccc(C(=O)N3CCCCC3)cc2N(CC(=O)NCc2ccccc2)C1=O	3	9	-10	-1.1
COc1ccc(N2CC(C(=O)Nc3ccccc3C(=O)NCc3ccco3)CC2=O)cc1 (configuration not stated)	35*	9	-9	-0.65
COc1cccc(/C=N/N2CCN(C)CC2)c1	2	.	.	0.66
CCC(C)NS(=O)(=O)c1ccc(NC(=O)C(Sc2ccccc2)c2ccccc2)cc1 (configuration not stated)	32*	.	.	-0.56
COC(=O)[C@H](C)NC(=O)Nc1cccc(C(F)(F)F)c1	3	-4	8	0.37
COc1ccc(S(=O)(=O)N2CCN(C(=O)c3ccco3)CC2)cc1OC	57*	12	-16	0.65
Cc1ccn2cc(CNS(=O)(=O)c3ccc(Cl)s3)nc2c1	29*	6	-7	0.14
Cc1ccc(Cn2nnc3c(=O)n(CC(=O)OCc4ccccc4)cnc32)cc1	12	-4	7	-0.21
O=c1nc2ccccc2c2n1CC(CN1CCN(Cc3ccccc3)CC1)N2 (configuration not stated)	10	2	-3	0.4
Cc1ccc(-n2c3c(cc(C(=O)O)c2=O)C(=O)CC(C)(C)C3)cc1	55*	-4	4	0.56
Cc1ccc(S(=O)(=O)c2cc3ccccc3oc2=Nc2ccc3c(c2)OCCO3)cc1	7	.	.	0.35
CCn1c(SCC(=O)NCc2cccs2)nnc1-c1ccncc1	12	-11	11	0.07
Cc1ccc(NC(=O)COC(=O)Cn2nc(C)c([N+](=O)[O-])c2C)c([N+](=O)[O-])c1	40*	.	.	0.21
CCn1c(SCc2ccccc2)nnc1-c1ccc(S(=O)(=O)N2CCCCC2)cc1	10	2	0	0.02
COCCNC(=O)CN1CCC(NC(=O)Nc2ccccc2)CC1	19	-23	22	0.4
COc1ccc(NC(=O)CSc2nnnn2-c2ccc(OC)cc2)cc1	5	-16	14	-0.69
N#CCCN1CCN(Cn2c3ccccc3c3ccccc32)CC1	12	.	.	-0.19
CCCn1c(SCC(=O)Nc2sc(C)c(C)c2C(=O)OCC)nc2c1c(=O)n(C)c(=O)n2C	31*	0	0	0.02
Cc1ccnc(NC(=O)c2c(-c3ccccc3Cl)noc2C)c1	24*	.	.	-0.26
Cc1cc(C)n(-c2nc3nonc3nc2Nc2cccc(C)c2C)n1	31*	3	0	-0.26
SMILES	Measles CPE	sEH activator	sEH inh	sdo1 growth
Cc1cc[n+](-c2nc([O-])sc2/C=N/Nc2ccc([N+](=O)[O-])cc2)cc1	49*	-1	4	0.65
CCn1c(SCc2nnc(-c3ccccc3)o2)nnc1-c1ccc(S(=O)(=O)N2CCCC2)cc1	55*	5	-5	-0.6
Nc1ccc(Cc2nc3c(ccc4ccccc43)[nH]2)cc1	58*	13	-16	-0.41
CSc1nccc(-c2cc(Cl)sc2Cl)n1	19*	2	-4	-1.2
CCC(=O)N1c2ccc(S(=O)(=O)CCC(=O)NCCC3=CCCCC3)cc2CC1C (configuration not stated)	5	.	.	0.14
CCOc1cc2[nH]c(=S)n(CC3CCCN3CC)c(=O)c2cc1OCC (configuration not stated)	27	.	.	-0.2
O=C(Nc1ccn(Cc2c(F)c(F)c(F)c(F)c2F)n1)c1cccc(Cn2cc([N+](=O)[O-])cn2)c1	17	-30	31	-1.4

High-throughput results deposited in PubChem BioAssay by several laboratories.
